High-throughput results (PubChem BioAssay)
Only some compounds are listed: those with a hit (about 2.3% of all), similar ones and a draw of the others.
PfM18AAP inh-1 = blocks P. falciparum M18 aspartyl aminopeptidase; recombinant PfM18AAP, H-Glu-NHMec fluorogenic cleavage; inhibition, % at 7.35 µM; hit rate 1.2% among 290,000; AID 1822;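 active = inhibition above the campaign mean inhibition over all tested compounds plus 3 SD, cut at about 28% in these data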;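 note: 0% = plate median of test compound wells and 100% = 2 mM ZnCl2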
Rce1 inhib = inhibitors of yeast Ras-converting enzyme | Q03530 | yeast membranes, quenched prenylated peptide cleavage fluorescence | calls only | hit rate 0.27% among 290,000;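 active = fall in fluorescence gain of 50% or more versus controls, with final raw signal at or below 3038400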;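 note: plate controls were neutral control wells for no effect and wells lacking membranes for full effect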
DNA FID counter = fluorescent intercalator displacement, NS3 helicase counter-screen; DNA fluorescent intercalator displacement, fluorescence; hit rate 0.17% among 290,000; inhibition, % at 7.9 µM; in the data active = inhibition above about 37%;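 note: 0% = vehicle and 100% = reference compound; higher means more ethidium bromide displaced from hairpin DNA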
Kir21 inh = inhibitors of mouse Kir2.1 inward-rectifier potassium channel | hit rate 0.85% among 310,000 | AID 1672 | HEK293-Kir2.1, FluxOR thallium flux fluorescence; stronger effect = lower value | B-score at 10 µM | P35561;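 active = fluorescence ratio B-score at or below minus 3 SD of library scores, with starting-brightness B-score within 2 SD, cut at about -4.2 in these data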;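 note: channel flux triggered by added potassium and thallium sulfate stimulus; B-score of peak minus minimum fluorescence over baseline after thallium stimulus; more negative B-score means stronger Kir2.1 block with less thallium influx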
Target sequence (P35561 whole entry, looked up): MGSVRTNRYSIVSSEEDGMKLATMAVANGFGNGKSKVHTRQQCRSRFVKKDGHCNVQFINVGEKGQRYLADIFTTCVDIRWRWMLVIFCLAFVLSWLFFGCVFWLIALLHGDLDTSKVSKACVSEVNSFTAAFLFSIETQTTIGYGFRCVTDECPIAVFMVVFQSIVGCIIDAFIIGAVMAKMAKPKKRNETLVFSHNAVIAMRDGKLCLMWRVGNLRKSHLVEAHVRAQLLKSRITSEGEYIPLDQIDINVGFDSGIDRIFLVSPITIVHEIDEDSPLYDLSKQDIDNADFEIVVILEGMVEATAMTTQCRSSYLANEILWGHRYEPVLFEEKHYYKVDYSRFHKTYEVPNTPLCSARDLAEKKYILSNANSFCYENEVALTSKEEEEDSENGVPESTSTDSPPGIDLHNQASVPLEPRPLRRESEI
PfM18AAP inh-2 = confirmation of Plasmodium falciparum M18 aspartyl aminopeptidase inhibitors; hit rate 28% among 2,400; shares compounds with PfM18AAP inh-1; recombinant PfM18AAP, H-Glu-NHMec fluorogenic cleavage; inhibition, % at 7.35 µM;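 active = mean inhibition over replicate wells above the hit cutoff set for the earlier primary screen, cut at about 29% in these data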;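 note: 0% = median of test compound wells and 100% = 2 mM ZnCl2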
CTSL1 confirm = counter-screen for PFM18AAP inhibitors: confirmation of human cathepsin L inhibitors | shares compounds with PfM18AAP inh-1 | 2,400 tested, under 10 active | inhibition, % at 5.96 µM | AID 2178 | purified cathepsin L1, Z-Leu-Arg-MCA fluorescence;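 active = average inhibition across replicates above the hit cutoff set in the earlier primary screen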;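 note: 0% = median of test compound wells and 100% = Z-Phe-Ala-diazomethylketone 1 µM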
* = called active by the depositor; i = inactive; nt = no result given.

SMILES	PfM18AAP inh-1	Rce1 inhib	DNA FID counter	Kir21 inh	PfM18AAP inh-2	CTSL1 confirm
Cc1ccc([N+](=O)[O-])cc1S(=O)(=O)Nc1ccc(O)c(Sc2ncn[nH]2)c1	53.9*	i	2.4	0.17	38.2*	-4.4
CC(C)C(=O)NC(CC(=O)O)c1ccccc1 (configuration not stated)	-2.1	i	0.2	0.44	nt	nt
CCOC(=O)N1CCC(N2C(=O)c3ccc(C(=O)Nc4cccc(OC)c4)cc3C2=O)CC1	0.1	i	-31.2	2.3	nt	nt
N/C(=N\N=C\c1ccc(O)c(O)c1)c1nonc1N	42.7*	i	-5.0	-0.19	25.4	2.6
COc1ccc(OCC(=O)Nc2c(C(=O)N3CCN(C)CC3)oc3ccccc23)cc1	4.7	i	7.9	-0.72	nt	nt
COc1ccc(-c2cc(C(=O)N3CCN(S(=O)(=O)c4ccc(C)cc4)CC3)[nH]n2)cc1	1.8	i	-36.8	-0.57	nt	nt
CCOc1ccc2c(c1)-c1c(ssc1=S)C(C)(C)N2C	33.5*	i	-0.1	-0.2	-25.1	-2.1
CCOC(=O)NC1(NCC(C)C)Oc2ccccc2O1	65.6*	i	-3.0	-0.31	34.3*	1.4
CCOC(=O)c1c(C2COc3ccccc3O2)csc1N (configuration not stated)	59.7*	i	-6.7	-1.09	-56.6	0.2
CCCCN1C(=O)C(=O)N(CC(=O)Nc2sc(CC)cc2C(=O)OCC)C1=O	nt	i	nt	-0.03	nt	nt
Cc1cc(C(=O)CSc2nnc(N)s2)c(C)n1C1CC1	nt	i	nt	0.26	nt	nt
CCc1oc(C(=O)O)cc1CN(CC)CC	-6.4	i	-1.1	-0.24	nt	nt
N#CC[C@H](Cc1ccccc1)N1CCN(CCc2ccccc2)CCC1=O	32.9*	i	0.0	-0.57	-53.9	2.6
CCNc1sc(S(C)(=O)=O)nc1S(=O)(=O)c1ccc(Cl)cc1	2.9	i	-8.1	1.02	nt	nt
Cc1ccc(/C=C/C(=O)Nn2cnnc2)cc1	41.2*	i	-3.2	-0.61	51.3*	-5.7
CCN(CC)c1ccc(-n2c(O)c(C=C3N=c4ccccc4=N3)sc2=S)cc1	-0.1	i	-2.0	0.24	nt	nt
CCOc1ccc(Cc2n[nH]c(=S)n2Cc2ccccc2)cc1	8.5	i	-24.2	-0.37	nt	nt
Cc1ccc(S(=O)(=O)N(CC2CO2)c2ccccc2[N+](=O)[O-])cc1 (configuration not stated)	-5.5	i	10.3	0.02	nt	nt
CNC(=S)NNC(=O)c1c(C)nc2cc(C)ccn12	47.4*	i	-5.9	1.42	7.2	-5.4
Cc1ccc(C(=O)N/N=C\c2ccc([N+](=O)[O-])o2)cn1	34.2*	i	-8.6	0.74	-45.0	6.4
CC(C)CCN1C(=O)c2ccc(C(=O)Nc3ccccn3)cc2C1=O	-5.8	i	-6.1	-0.7	nt	nt
CCOC(=O)c1cnc2c(C(=O)OC)cccc2c1NCc1ccco1	40.9*	i	4.9	-1.93	-29.5	4.0
Cc1cc(C)c(-n2c(SCCS(=O)(=O)c3ccc(F)cc3)n[nH]c2=O)c(C)c1	40.8*	i	-36.1	-1.61	-40.2	1.3
CCn1c(=O)n(CC)c2cc(N3CCCC3)c(NC(=O)c3cccc(C)c3)cc21	27.1	i	-16.8	2.69	nt	nt
CCC1CCCCN1CCCNC(=O)c1ccc2c(c1)c(C)c(C)n2C (configuration not stated)	4.7	i	12.4	-0.81	nt	nt
SMILES	PfM18AAP inh-1	Rce1 inhib	DNA FID counter	Kir21 inh	PfM18AAP inh-2	CTSL1 confirm
CC(CC(=O)O)Nc1ccccc1O (configuration not stated)	37.8*	i	-5.3	-0.43	7.8	-0.8
CCNC(=S)N(CCc1c(C)[nH]c2ccc(Cl)cc12)Cc1ccco1	-0.2	i	-6.9	-3.34	nt	nt
Oc1ccccc1C=NCCN=Cc1ccccc1O	-6.8	i	2.9	0.02	nt	nt
OC1(c2ccccc2F)CCN(Cc2nnnn2Cc2ccc(F)cc2)CC1	1.1	i	-9.3	0.22	nt	nt
CCOC(=O)NC1(NC(C)C)Oc2ccccc2O1	80.2*	i	-4.7	0.03	-1.9	-4.7
CN(/N=C/c1cc([N+](=O)[O-])ccc1O)c1ccccc1	5.3	i	-0.4	-1.67	nt	nt
O=C(CN1C(=O)c2ccccc2S1(=O)=O)c1ccc(O)c(O)c1	47.4*	i	-2.5	-1.47	35.3*	5.2
COc1ccc(CCNC(=O)C/C(C)=N/NC(=O)COc2ccc(C)cc2Br)cc1OC	0.6	i	-31.8	-0.26	nt	nt
CCN(CC)C(=O)c1sc(N)c(C#N)c1C	-3.5	i	-1.3	0.01	nt	nt
O=C(Cc1csc(N2CCOCC2)n1)N/N=C/c1ccc(O)c(O)c1O	47.0*	i	-17.5	-2.56	16.0	-2.8
